Screening results: PubChem BioAssay, several laboratories
This is a sample that favours compounds with a hit; in the whole collection about 3.6% have one here.
Peg3 prom inh: reduces Peg3 promoter-driven luciferase expression in HeLa. AID 588405. inhibition, % at 20 µM. HeLa PEG-Prom luciferase reporter, luminescence, overnight. hit rate 1.7% among 360,000;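 active means inhibition of at least 50% at 20 µM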
Mdm2 MdmX PPI: human Mdm2/MdmX binding inhibition; O15151+Q00987; SaOS-2 split-luciferase Mdm2/MdmX complementation, luminescence; inhibition, % at 8 µM; hit rate 3% among 330,000; AID 485346;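 active means inhibition of at least 50% at 8 µM in the primary screen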
Target sequence (O15151 whole entry, looked up): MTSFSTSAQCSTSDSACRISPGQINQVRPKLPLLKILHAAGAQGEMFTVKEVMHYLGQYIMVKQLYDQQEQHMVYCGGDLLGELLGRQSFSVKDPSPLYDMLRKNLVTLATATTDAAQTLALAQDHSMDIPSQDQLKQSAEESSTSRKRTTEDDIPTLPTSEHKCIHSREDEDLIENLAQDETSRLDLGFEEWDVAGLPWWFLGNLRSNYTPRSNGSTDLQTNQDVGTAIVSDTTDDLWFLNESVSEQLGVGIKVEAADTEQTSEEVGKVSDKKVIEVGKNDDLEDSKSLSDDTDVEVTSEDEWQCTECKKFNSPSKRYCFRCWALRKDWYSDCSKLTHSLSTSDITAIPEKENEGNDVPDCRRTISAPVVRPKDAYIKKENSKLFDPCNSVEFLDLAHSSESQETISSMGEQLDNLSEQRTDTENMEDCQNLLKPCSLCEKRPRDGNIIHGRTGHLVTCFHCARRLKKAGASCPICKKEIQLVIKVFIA
Target sequence (Q00987 whole entry, looked up): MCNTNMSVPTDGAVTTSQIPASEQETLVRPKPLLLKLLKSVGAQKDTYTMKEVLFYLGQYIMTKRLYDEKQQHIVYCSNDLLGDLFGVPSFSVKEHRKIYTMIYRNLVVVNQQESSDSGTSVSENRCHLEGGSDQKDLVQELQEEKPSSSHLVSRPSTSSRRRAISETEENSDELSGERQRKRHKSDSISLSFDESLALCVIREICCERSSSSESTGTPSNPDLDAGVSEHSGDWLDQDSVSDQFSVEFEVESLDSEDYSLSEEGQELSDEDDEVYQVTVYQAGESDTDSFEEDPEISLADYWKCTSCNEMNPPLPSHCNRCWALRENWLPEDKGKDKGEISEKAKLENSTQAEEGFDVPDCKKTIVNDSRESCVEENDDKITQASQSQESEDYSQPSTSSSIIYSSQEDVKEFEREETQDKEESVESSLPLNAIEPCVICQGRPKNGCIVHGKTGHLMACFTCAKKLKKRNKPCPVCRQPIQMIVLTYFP
KKLEB cytotox: CF airway cell cytotoxicity counter-screen; hit rate 0.36% among 360,000; KKLEB CF airway cells viability, ATPlite luminescence, overnight; hits give low values; cells stimulated with P. aeruginosa culture filtrate; activity change (cytotoxicity), % at 5 µM; AID 602141;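 active means corrected activity change at or below -50% at 5 µM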
LGR2 antag: blocks bursicon-induced cAMP signaling via Drosophila LGR2 | HEK293 LGR2, CRE-luciferase, bursicon-stimulated, 4 h | inhibition, % at 9.99 µM | hit rate 0.35% among 380,000 | AID 720647;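 active means drop in luminescence signal, shown as inhibition above about 50% in the replicate tests, limit read from the data, passing the limit was not always enough; inconclusive means probably only some replicates passing the limit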;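 further: agonist challenge used bursicon conditioned medium at about half maximal strength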
CF NFkB block: cystic fibrosis NF-kB activation inhibition; KKLEB NF-kB-GFP reporter, PAF-induced, GFP fluorescence overnight; inhibition, % at 5 µM; hit rate 0.86% among 360,000;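 active means at least 50% inhibition at 5 µM, scaled per plate between neutral and stimulator controls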;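 further: PAF is a Pseudomonas aeruginosa culture filtrate used as stimulus; plate controls were PAF-stimulated DMSO wells for no effect and unstimulated DMSO wells for full effect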
HSP90 refold inh: HSP90 refolding inhibition in rabbit reticulocyte lysate | inhibition, % at 5.6 µM | luciferase refolding luminescence, 3 h | AID 1789 | hit rate 0.91% among 290,000;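 active means inhibition above the screen-wide mean plus 3 SD, computed separately per campaign, cut at about 16% in these data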;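 further: 0% = DMSO wells and 100% = 60 µM geldanamycin wells; inhibitors lower the luminescence because luciferase stays unfolded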
Mdm2-MdmX conf: human Mdm2/MdmX binding inhibition, confirmed. shares compounds with Mdm2 MdmX PPI. luminescent assay. inhibition, % at 8 µM. hit rate 55% among 10,000. AID 489028; in the data active means inhibition above about 40%
Full FLuc ctr: full-length luciferase inhibition in Mdm2/MdmX counter-screen; shares compounds with Mdm2 MdmX PPI; SaOS-2 full-length luciferase counterscreen, luminescence; inhibition, % at 8 µM; hit rate 77% among 6,200; AID 504607;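 active means mean inhibition at 8 µM reaching about 37%, which flags the compound as non-specific, limit read from the data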;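 further: p53-null SaOS-2 cells with luciferase driven by a doxycycline-inducible promoter; compound on cells about two nights before reading with doxycycline added after day one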
* = called active by the depositor; ? = inconclusive; nt = no result given.

SMILES	Peg3 prom inh	Mdm2 MdmX PPI	KKLEB cytotox	LGR2 antag	CF NFkB block	HSP90 refold inh	Mdm2-MdmX conf	others
CCC(=O)N(C)C[C@H]1Oc2cc(-c3cccc(OC)c3)ccc2S(=O)(=O)N([C@H](C)CO)C[C@H]1C	nt	nt	nt	-1.1	nt	nt	nt
CCOc1ccccc1NC(=O)c1ccc(C(=O)Nc2ccccc2OCC)nc1	11.9	90.7*	2.1	1.0	3.5	-3.0	9.8
CCCOc1cccc(NC(=O)c2c(-c3ccccc3)noc2C)c1	10.0	-6.7	-7.4	nt	12.5	-0.9	nt
COc1ccc(-c2cc(C(=O)N/N=C/c3sccc3C)c3ccccc3n2)c(OC)c1	20.9	88.2*	-10.5	nt	-1.6	4.3	87.4*	Full FLuc ctr=31.4
Cc1ccc(S(=O)(=O)Nc2ccc3c(c2)CC(=O)N([C@H](C)CO)C[C@@H](C)[C@H](CN(C)C(=O)Nc2cccc4ccccc24)O3)cc1	nt	nt	nt	-14.2	nt	nt	nt
O=C(CCCCl)NC1=NN(c2ccccc2)C(=O)C1	-15.8	nt	9.3	5.2	-6.3	0.7	nt
COc1ccc(NC(=O)Cn2nnc(C(=O)NCc3ccccc3)c2N)cc1Cl	12.2	26.3	-10.8	nt	17.0	2.8	nt
CCc1ccc(NSc2ccccc2[N+](=O)[O-])cc1	36.3	50.3*	-10.4	-10.2	21.3	8.1	41.9*	Full FLuc ctr=64.8*
CO[C@H]1CN(C)C(=O)c2cc(NC(=O)Nc3cc(F)ccc3F)ccc2OC[C@H](C)NC[C@@H]1C	nt	nt	nt	22.9	nt	nt	nt
O=C(Nc1ccc(Cl)c(S(=O)(=O)N2CCOCC2)c1)c1ccc(OCC2CCCO2)cc1 (stereo unspecified)	103.3*	74.9*	0.7	nt	2.2	-1.6	65.2*	Full FLuc ctr=59.5*
CO[C@@H]1CN(C)C(=O)c2cc(NC(=O)Nc3cccc(F)c3)ccc2OC[C@@H](C)NC[C@@H]1C	nt	nt	nt	5.6	nt	nt	nt
O=C(N1CCN(c2ccccn2)CC1)N1c2ccccc2Sc2ccccc21	35.3	78.6*	-31.9	nt	45.3	3.9	67.5*	Full FLuc ctr=77.8*
COc1ccc(S(=O)(=O)Nc2ccc(-c3ccc4nnc(C)n4n3)cc2)c(OC)c1	-4.7	71.4*	-11.5	-13.8	-31.7	nt	35.9
CO[C@@H]1CN(C)C(=O)c2ccc(NC(=O)Nc3ccc(Cl)cc3)cc2OC[C@@H](C)NC[C@@H]1C	nt	nt	nt	-11.8	nt	nt	nt
O=C(NC(CSCc1ccccc1)C(=O)N/N=C/c1ccc(O)cc1O)c1ccc([N+](=O)[O-])cc1 (stereo unspecified)	51.4*	65.0*	13.3	nt	9.6	-3.1	74.0*	Full FLuc ctr=34.3
COc1ccc(-c2[nH]n(-c3ccc([N+](=O)[O-])cc3)c(=O)c2C=NCc2ccc(F)cc2)cc1	11.8	80.0*	-32.0	nt	35.5	-0.7	-18.8
CCN(CC)CCNC(=O)C12CC3CC(CC(C3)C1)C2	6.5	-10.6	-11.4	nt	7.1	-1.9	nt
C[C@H]1CN([C@@H](C)CO)S(=O)(=O)c2ccc(-c3ccccc3)cc2O[C@H]1CN(C)C(=O)C1CC1	nt	nt	nt	-4.3	nt	nt	nt
Cc1cccc(NC(=O)c2cc3c([nH]c4ccccc43)c(C)n2)c1C	1.6	65.8*	-3.2	12.1	-9.5	2.4	3.4
COc1ccc(CC(=O)Nc2cc3oc4ccccc4c3cc2OC)cc1	-269.4	-165.8	9.5	-119.1	-4.6	0.8	nt
O=C(c1ccc2c3n(nc2c1)-c1ccc(Cl)cc1CO3)N1CCCCC1	-361.2	-94.8	-4.5	-8.8	-17.6	nt	nt
CCc1cccc(CC)c1NC(=S)NCCc1c(C)[nH]c2ccccc12	41.8	50.7*	2.5	17.8	-5.8	2.4	28.9
CC(C)C[C@H](NC(=O)c1[nH]cnc1C(=O)Nc1ccc(CNC(=O)OC(C)(C)C)cc1)C(=O)OC(C)(C)C	22.0	52.5*	-9.2	22.4	13.7	nt	-8.9
CCOC(=O)c1ccccc1NC(=O)c1cn(-c2ccc(C)c(C)c2)c(=O)c2ccccc12	47.0	69.1*	-2.9	-12.6	26.2	-5.2	29.1
O=C(CSc1nc2ccc(Nc3nc(N4CCOCC4)nc(N4CCOCC4)n3)cc2s1)Nc1ccccc1F	36.3	91.4*	-43.1	-6.1	43.3	-2.8	25.7
SMILES	Peg3 prom inh	Mdm2 MdmX PPI	KKLEB cytotox	LGR2 antag	CF NFkB block	HSP90 refold inh	Mdm2-MdmX conf	others
CCn1cc(C(=O)NCc2ccco2)c(=O)c2cc(S(=O)(=O)N3CCC(C)CC3)ccc21	18.1	11.4	-4.6	nt	-15.7	1.4	nt
C[C@H](CO)N1C[C@H](C)[C@H](CN(C)S(=O)(=O)c2ccc(F)cc2)Oc2ccc(NS(=O)(=O)c3ccccc3)cc2C1=O	nt	nt	nt	7.0	nt	nt	nt
CCOc1cccc(/C=N/NC(=O)c2ccc3c(c2)OCCO3)c1O	-22.3	56.0*	9.3	2.3	-24.7	-2.8	43.0*	Full FLuc ctr=45.3*
CC(C)NC(=O)Nc1ccc2c(c1)C(=O)N([C@@H](C)CO)C[C@@H](C)[C@@H](CN(C)C(=O)c1ccncc1)OCCCC[C@@H](C)O2	nt	nt	nt	12.6	nt	nt	nt
CCOc1ccc(-n2c(SCC(=O)Nc3ccccc3CC)nc3n[nH]c(C)c3c2=N)cc1	nt	43.4	nt	11.6	nt	2.7	nt
COc1ccccc1C(=O)Nc1ccc2c(c1)C(=O)N(C)[C@@H]1CC[C@H](CC(=O)NCCc3ccncc3)O[C@H]1CO2	nt	nt	nt	-6.4	nt	nt	nt
Cc1occc1C(=O)N/N=C/c1c(O)ccc2ccccc12	-34.4	84.4*	-4.2	-39.0	18.6	-3.7	83.3*	Full FLuc ctr=20.6
C=C(C)C(=O)OC1(C(F)(F)F)Oc2cc(C)ccc2NC1=O (stereo unspecified)	20.5	100.3*	3.8	nt	0.3	5.4	61.1*	Full FLuc ctr=15.9
O=Cc1cc2ccccc2nc1SCc1ccc(Cl)c(Cl)c1	19.0	63.6*	-18.6	nt	47.1	0.0	61.9*	Full FLuc ctr=86.3*
Cn1cc(/C=C2\SC(=S)N(N3CCOCC3)C2=O)c2ccccc21	15.7	50.4*	-0.8	nt	-7.9	-1.4	6.3
CCOC(=O)c1c(NC(=S)NC(=O)c2cnn(CC)c2)sc2c1CCC(C)C2 (stereo unspecified)	22.0	54.1*	-2.7	nt	15.5	-2.4	7.8
COc1cccc(S(=O)(=O)N2C[C@@H](O)COC[C@H]3O[C@@H](CC(=O)Nc4ccccc4)CC[C@@H]32)c1	nt	nt	nt	-4.1	nt	nt	nt
CCOc1cc(C(=O)O/N=C(\N)c2ccccn2)cc(OCC)c1OCC	83.6*	76.8*	0.6	-16.3	-2.7	-0.2	68.0*	Full FLuc ctr=85.5*
C[C@H](CO)N1C[C@H](C)[C@@H](CN(C)C(=O)Nc2ccccc2)Oc2ccc(NC(=O)NC3CCCCC3)cc2CC1=O	nt	nt	nt	-8.0	nt	nt	nt
COc1ccc(C(=O)/C=C/c2ccc(O)cc2)c(O)c1C/C=C(\C)CCC=C(C)C	-28.8	67.5*	-45.6	nt	21.7	nt	-3.9
CCc1cc2c(=O)c(-c3cnn(-c4ccccc4)c3)c(C)oc2cc1OCC(=O)Nc1ccc(F)c(F)c1	4.2	61.7*	-38.0	nt	31.1	2.0	73.8*	Full FLuc ctr=87.0*
